# Measurements taken from PubChem BioAssay (NCI).
# Values joined by “and” are separate entries in the source; they are usually repeats but may differ in a detail not shown here. Equal entries are not always repeated. Compounds without any hit were thinned out: in the full panel of roughly 79,000, 15% have a hit. Some compounds were tested as several samples or in several runs, with calls that do not always agree. Active and inactive are the calls of the source. No stated cut-off is given here; in the data, active means growth inhibition above about 70%; inactive means the rest.
# Key:
# [1] = NCI Yeast Anticancer Drug Screen. Data for the rad50 strain (AID 155);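 further: 0% = growth of vehicle-only cultures of the same strain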; details: S. cerevisiae rad50 strain growth inhibition; at 50.0 µM; stronger effect = higher value
# Outline: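 Readout: growth inhibition relative to vehicle-treated cultures. Compound exposure was carried out in a genetically defined yeast strain deficient in DNA damage repair.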
# [2] = NCI Yeast Anticancer Drug Screen. Data for the mec2-1 strain (AID 157); details: S. cerevisiae mec2-1 strain, at 50.0 µM, stronger effect = higher value
# Outline: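 Using mec2-1 yeast: add compound, measure growth, express inhibition versus vehicle-treated cultures.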
# [3] = NCI Yeast Anticancer Drug Screen. Data for the sgs1 mgt1 strain (AID 161);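 further: 0% = growth of cultures given vehicle only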; details: S. cerevisiae sgs1 mgt1 strain, at 50.0 µM, stronger effect = higher value
# Outline: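 Growth of a repair-deficient yeast mutant was monitored after compound treatment and expressed as inhibition relative to vehicle-treated cultures.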
# [4] = NCI Yeast Anticancer Drug Screen. Data for the cln2 rad14 strain (AID 165);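 further: 0% = growth equal to vehicle treated cultures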; details: S. cerevisiae cln2 rad14 strain, at 50.0 µM, stronger effect = higher value
# Outline: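 Yeast strain cln2 rad14, bearing defects in cell cycle control and DNA repair, serves as the test system; values reflect growth inhibition compared with vehicle.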
# [5] = NCI Yeast Anticancer Drug Screen. Data for the bub3 strain (AID 167); details: S. cerevisiae bub3 mutant strain, at 50.0 µM, stronger effect = higher value
# Outline: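 Readout: yeast growth inhibition, expressed relative to vehicle-only wells. The test organism is a mutant strain from a panel with lesions in DNA repair or checkpoint genes.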
# [6] = NCI Yeast Anticancer Drug Screen. Data for the mlh1 rad18 strain (AID 175); details: S. cerevisiae mlh1 rad18 strain growth inhibition; at 50.0 µM; stronger effect = higher value
# Outline: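 Steps: expose repair-defective yeast to compound; measure growth; express inhibition against vehicle-treated controls.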
SMILES,growth inhibition [1],growth inhibition [2],growth inhibition [3],growth inhibition [4],growth inhibition [5],growth inhibition [6]
O=C1CCOC2=C1COC2=O,-30.7% (inactive) and 9.5% (inactive),-6.05% (inactive) and 17.6% (inactive),-2.4% (inactive) and -0.6% (inactive),-25.6% (inactive) and 12.3% (inactive),-7.95% (inactive) and 19.6% (inactive),-1.2% (inactive) and 16.6% (inactive)
CC(=O)NC1CCC(C(F)(F)F)CC1 (centres undefined),9.9% (inactive) and 2.15% (inactive),5.75% (inactive) and -5.7% (inactive),-9.5% (inactive) and -4.95% (inactive),-6.2% (inactive) and -21.2% (inactive),-1.75% (inactive) and -2.55% (inactive),12.8% (inactive) and 8.05% (inactive)
CCCCCCCCCCSCC(CO)NC(=O)/C=C/c1c(C)[nH]c(=O)[nH]c1=O (centres undefined),1.95% (inactive) and 30.7% (inactive),-13.7% (inactive) and 15.2% (inactive),2.45% (inactive) and 2% (inactive),-27.2% (inactive) and 14.8% (inactive),-14.4% (inactive) and -14% (inactive),9.55% (inactive) and -47.1% (inactive)
COc1ccc(/C=C2/N=C(N/N=C\C(O)C(O)C(O)CO)NC2=O)cc1 (centres undefined),1% (inactive) and 34.4% (inactive),12.4% (inactive) and 17.6% (inactive),3.55% (inactive) and 13.3% (inactive),26.4% (inactive) and 1.4% (inactive),-6.95% (inactive) and 21.9% (inactive),-46% (inactive) and 18.8% (inactive)
O=C(O)/C=C/c1ccc(Cl)cc1,16.8% (inactive) and 8.15% (inactive),-8.8% (inactive) and -22.6% (inactive),16.8% (inactive) and 2.3% (inactive),-35.3% (inactive) and -6.2% (inactive),-3.9% (inactive) and -3.4% (inactive),26.9% (inactive) and 13.4% (inactive)
Cc1cc(=O)[nH]c2ccccc12,26.6% (inactive) and 14% (inactive),-6.3% (inactive) and -2.8% (inactive),-7.8% (inactive) and -30.9% (inactive),6.3% (inactive) and 21.8% (inactive),7.05% (inactive) and -10.1% (inactive),6.45% (inactive) and 12.5% (inactive)
CCCCCCC1OCC(COC)O1 (centres undefined),5.25% (inactive) and 2.25% (inactive),-3.1% (inactive) and -10.5% (inactive),-1.9% (inactive) and -11.1% (inactive),-4.55% (inactive) and 6% (inactive),0.5% (inactive) and -2.35% (inactive),-2.45% (inactive) and -10.2% (inactive)
O=c1nc(-c2ccccc2)cc(CC(O)(c2ccc(C(F)(F)F)cc2)c2ccc(Cl)c(Cl)c2)[nH]1 (centres undefined),1.8% (inactive) and 28.8% (inactive),15% (inactive) and 15.4% (inactive),5.55% (inactive) and 25.8% (inactive),-17.8% (inactive) and -26.6% (inactive),25.7% (inactive) and 54.4% (inactive),8.35% (inactive) and 11.3% (inactive)
O=C1NC2OC(CO)C(O)C(O)C2O1 (centres undefined),-44.6% (inactive) and -35.5% (inactive),-7.65% (inactive) and -15.7% (inactive),-51% (inactive) and -63% (inactive),-24.5% (inactive) and -10.2% (inactive),-61.6% (inactive) and -22.9% (inactive),-64.4% (inactive) and -54.4% (inactive)
CC(=O)OCC(OC(C)=O)C(OC(C)=O)C(OC(C)=O)C(C=NN(C(C)=O)S(=O)(=O)c1ccc(/C=C2\NC(=O)N(C)C2=O)cc1)OC(C)=O (centres undefined),10.8% (inactive) and 20.4% (inactive),5.25% (inactive) and -9.85% (inactive),19.9% (inactive) and 15.7% (inactive),12.8% (inactive) and 33.5% (inactive),12.7% (inactive) and 12.6% (inactive),22.8% (inactive) and 12.1% (inactive)
CCCCCCCCCCCC(=O)Nc1ccccc1,-22.6% (inactive) and -29.2% (inactive),-4.05% (inactive) and -16.9% (inactive),1.2% (inactive) and -18.3% (inactive),-31.7% (inactive) and -71% (inactive),24.8% (inactive) and -9.7% (inactive),14.4% (inactive) and -31.1% (inactive)
C1CCC(N2CN(C3CCCCC3)C2)CC1,7.7% (inactive) and 0.05% (inactive),-11.9% (inactive) and 0.5% (inactive),-17.1% (inactive) and -8.8% (inactive),-14.5% (inactive) and 10.3% (inactive),-8.85% (inactive) and -19.4% (inactive),-31.8% (inactive) and 18% (inactive)
O=C1CC(=P(c2ccccc2)(c2ccccc2)c2ccccc2)C(=O)N1c1ccccc1,-24.2% (inactive) and 22.2% (inactive),-15.6% (inactive) and -12% (inactive),-7.95% (inactive) and 42.8% (inactive),5.05% (inactive) and 33.2% (inactive),-9.45% (inactive) and 10.2% (inactive),-12.8% (inactive) and 21.6% (inactive)
CC1C(=O)c2cc3c(cc2CCN(C)Cc2c1ccc1c2OCO1)OCO3 (centres undefined),13.9% (inactive) and 3.4% (inactive),-16.4% (inactive) and 5.75% (inactive),-10.2% (inactive) and 7.3% (inactive),-3.65% (inactive) and -3.7% (inactive),-29.9% (inactive) and -12.9% (inactive),-31.8% (inactive) and 14.6% (inactive)
COC(=O)c1cccc2c[n+]3c(cc12)-c1[nH]c2cc(OC)ccc2c1CC3,4.55% (inactive) and 53% (inactive),-16.9% (inactive) and 8.8% (inactive),-0.05% (inactive) and 21.1% (inactive),-8.05% (inactive) and -7.6% (inactive),4.6% (inactive) and 13.1% (inactive),14.6% (inactive) and 13.7% (inactive)
Nc1ccc(C(=O)O)c(O)c1,-8.6% (inactive) and 15.1% (inactive),-7.4% (inactive) and -2.45% (inactive),-4.15% (inactive) and -14.9% (inactive),-40.9% (inactive) and 1.75% (inactive),0.25% (inactive) and -2.25% (inactive),-8.05% (inactive) and 24.8% (inactive)
N/N=C(/C(=O)c1ccccc1)c1ccccc1,-10% (inactive) and 18% (inactive),5.4% (inactive) and 10% (inactive),5.4% (inactive) and 0.5% (inactive),11.6% (inactive) and -56% (inactive),-3.1% (inactive) and -1.85% (inactive),10.2% (inactive) and 7.9% (inactive)

SMILES,growth inhibition [1],growth inhibition [2],growth inhibition [3],growth inhibition [4],growth inhibition [5],growth inhibition [6]
NC(=O)N/N=C/C=C/c1ccccc1,18.4% (inactive) and -1.3% (inactive),12.7% (inactive) and 3.1% (inactive),6.85% (inactive) and -6.75% (inactive),7.55% (inactive) and -20.4% (inactive),-0.4% (inactive) and -14.1% (inactive),5.05% (inactive) and 6.95% (inactive)
O=C(OCC(OC(=O)c1ccccc1)C(OC(=O)c1ccccc1)c1cnn(-c2ccccc2)n1)c1ccccc1 (centres undefined),-24.1% (inactive) and 4.05% (inactive),4.1% (inactive) and 15.4% (inactive),-34.4% (inactive) and -11.9% (inactive),-35% (inactive) and -15.7% (inactive),-10.8% (inactive) and -1.55% (inactive),-4.25% (inactive) and 17.6% (inactive)
CC(=O)OC1COC(n2cnc3c(=S)nc[nH]c32)C(OC(C)=O)C1OC(C)=O (centres undefined),24.2% (inactive) and -2.35% (inactive),-0.1% (inactive) and -1.6% (inactive),21.3% (inactive) and -16.4% (inactive),18.4% (inactive) and -19.2% (inactive),0.7% (inactive) and 1.65% (inactive),7.35% (inactive) and -11.9% (inactive)
O=C(O)/C=C/c1c2ccc(=O)cc-2oc2cc(O)ccc12,-9.9% (inactive) and 0.5% (inactive),-21.8% (inactive) and 29.6% (inactive),15.1% (inactive) and 17.6% (inactive),21.2% (inactive) and 7.05% (inactive),-8.15% (inactive) and 17.1% (inactive),4.65% (inactive) and -5.95% (inactive)
Cn1c(=O)c2[nH]cnc2n(C)c1=O,4.5% (inactive) and 10.1% (inactive),-16.1% (inactive) and 2.3% (inactive),-35.5% (inactive) and -20.8% (inactive),-23.8% (inactive) and -9.25% (inactive),-3.95% (inactive) and -2.2% (inactive),19.1% (inactive) and 2.8% (inactive)
CCCCN(CCCC)CCCN,13.2% (inactive) and 9.35% (inactive),-1.45% (inactive) and -6.9% (inactive),-18.9% (inactive) and -5.35% (inactive),-11.6% (inactive) and 9.8% (inactive),6.5% (inactive) and -3.15% (inactive),-9% (inactive) and 11.7% (inactive)
CN(C)c1ccc(/C=C2\c3ccccc3-c3ccc([N+](=O)[O-])cc32)cc1,20.9% (inactive) and 6.65% (inactive),-9.8% (inactive) and -6.75% (inactive),-21.1% (inactive) and -11% (inactive),-27.2% (inactive) and -8.2% (inactive),-19.6% (inactive) and 4.45% (inactive),-4.35% (inactive) and 8% (inactive)
Nc1c(O)nc[nH]c1=O,3.5% (inactive) and -8.25% (inactive),-5.15% (inactive) and -3.15% (inactive),-9% (inactive) and -8.55% (inactive),-1.55% (inactive) and -39.1% (inactive),4.8% (inactive) and -10.2% (inactive),-16.6% (inactive) and -8.95% (inactive)
C=Cc1c(C)c2cc3[nH]c(cc4nc(cc5nc(cc1[nH]2)C(C)=C5CCC(=O)O)C(CCC(=O)O)=C4C)c(C)c3C=C,6.5% (inactive) and 13% (inactive),1.5% (inactive) and -13.3% (inactive),9.05% (inactive) and 12.7% (inactive),10.2% (inactive) and 10.5% (inactive),0.65% (inactive) and -0.1% (inactive),32.6% (inactive) and 27.1% (inactive)
CCCCOc1ccc2nc3cc(Cl)ccc3c(Cl)c2n1,1.85% (inactive) and -16.5% (inactive),-10.8% (inactive) and -43.5% (inactive),-9.75% (inactive) and 22.9% (inactive),5.7% (inactive) and 17.4% (inactive),-12.2% (inactive) and 8.6% (inactive),25.8% (inactive) and 3.55% (inactive)
S=C(S)NCCNC(=S)S.[Cu+2],1.15% (inactive) and 27.4% (inactive),-8.7% (inactive) and -11.9% (inactive),-0.6% (inactive) and 6.45% (inactive),-41.2% (inactive) and -56.4% (inactive),-18.2% (inactive) and -14.6% (inactive),5.3% (inactive) and -15.5% (inactive)
CCOC1(C)OC2OC(COC(c3ccccc3)(c3ccccc3)c3ccccc3)C(O)C(O)C2O1 (centres undefined),63% (inactive) and 48.6% (inactive),28.9% (inactive) and 6.85% (inactive),95.2% (active) and 54.7% (inactive),24.9% (inactive) and 28.4% (inactive),76.2% (active) and 27.6% (inactive),50.9% (inactive) and 50% (inactive)
CC(Br)C(=O)NC(Cc1ccccc1)C(=O)O (centres undefined),2.65% (inactive) and -4.15% (inactive) and -18.5% (inactive),-18.9% (inactive) and 0.65% (inactive) and -20.2% (inactive),-11.8% (inactive) and 3% (inactive),16.8% (inactive) and -25.6% (inactive),-17.5% (inactive) and 8.15% (inactive),25.4% (inactive) and 5.95% (inactive) and -9.85% (inactive)
C1CN(CCN2CCOCC2)CCO1,0.9% (inactive) and 7.9% (inactive),18.1% (inactive) and 13% (inactive),9.35% (inactive) and 13.6% (inactive),-26.6% (inactive) and -40.6% (inactive),10.6% (inactive) and 28.9% (inactive),7.7% (inactive) and 14% (inactive)
O=C(CCl)NC(Cc1c[nH]c2ccccc12)C(=O)O (centres undefined),-7.95% (inactive) and 9.8% (inactive),-50.7% (inactive) and -0.75% (inactive),1.1% (inactive) and -0.95% (inactive),23.3% (inactive) and 14.8% (inactive),-10.2% (inactive) and 8.7% (inactive),4.25% (inactive) and -1.05% (inactive)
O=C(O)C1CC[N-]CC1.O=C(O)C1CC[N-]CC1.[Cl][Pt+2][Cl],14.8% (inactive) and -3.75% (inactive),13.6% (inactive) and -0.6% (inactive),24.4% (inactive) and -1.25% (inactive),-5.25% (inactive) and -42.3% (inactive),-5.8% (inactive) and -2.85% (inactive),17.5% (inactive) and 5.45% (inactive)
O=C1NC(=O)C(CO)(c2ccccc2)N1 (centres undefined),14.2% (inactive) and 7.65% (inactive),2% (inactive) and -11.6% (inactive),6% (inactive) and -1.85% (inactive),-18.6% (inactive) and 46.5% (inactive),0.95% (inactive) and 10.4% (inactive),7.2% (inactive) and 21.4% (inactive)
